Targets with a hit are over-represented here; the source holds about 7,900 in all. About 0.6% of all pairs of compound and target were hits.
Assays:
Experiment in all cases: log2 fold change, soluble protein after heating vs DMSO (PISA); higher = thermal stabilisation; K562 cells, 10 uM, 30 min; active = over 0.2 and 3.5 SD of the protein, either way, in both replicates (recomputed)
[1] = compound: COC1=CC=C(C=C1)CN2C=CC3=C2C=C(C=C3)C(=O)NO
Outline: (§1)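 K562 cells at 2×10^6 cells/mL were exposed to 10 μM compound for 30 min, then aliquots were heated for 3 min across 48°C-58°C, pooled, and extracted in PBS containing 0.5% NP-40 at 4°C. The supernatant after 21,000xg for 90 min was taken as soluble protein and measured by TMTpro 16plex LC-MS/MS with channel sums equalised. Thermal stability is reported relative to control samples, with values from duplicates. Fold changes are given on a log2 scale.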

filanesib = compound: CON(C)C(=O)N1N=C(c2cc(F)ccc2F)S[C@@]1(CCCN)c1ccccc1 [filanesib]
Outline: as §1

zotarolimus = compound: CO[C@H]1C[C@@H]2CC[C@@H](C)[C@@](O)(O2)C(=O)C(=O)N2CCCC[C@H]2C(=O)O[C@H]([C@H](C)C[C@@H]2CC[C@H](n3cnnn3)[C@H](OC)C2)CC(=O)[C@H](C)/C=C(\C)[C@@H](O)[C@@H](OC)C(=O)[C@H](C)C[C@H](C)/C=C/C=C/C=C/1C [zotarolimus]
Outline: as §1

idasanutlin = compound: COc1cc(C(=O)O)ccc1NC(=O)[C@@H]1N[C@@H](CC(C)(C)C)[C@](C#N)(c2ccc(Cl)cc2F)[C@H]1c1cccc(Cl)c1F [idasanutlin]
Outline: as §1

alisertib = compound: COc1cc(Nc2ncc3c(n2)-c2ccc(Cl)cc2C(c2c(F)cccc2OC)=NC3)ccc1C(=O)O [alisertib]
Outline: as §1

[2] = compound: COc1cc2nc(-c3cc(F)ccc3O)nc(N[C@@H]3CNC[C@H]3C(C)(C)O)c2cc1OC
Outline: as §1

[3] = compound: COc1cccc2cc(-c3nc([C@H]4CC[C@H](C(=O)O)CC4)n4ncnc(N)c34)[nH]c12
Outline: as §1

lapatinib = compound: CS(=O)(=O)CCNCc1ccc(-c2ccc3ncnc(Nc4ccc(OCc5cccc(F)c5)c(Cl)c4)c3c2)o1 [lapatinib]
Outline: as §1

gefitinib = compound: COc1cc2ncnc(Nc3ccc(F)c(Cl)c3)c2cc1OCCCN1CCOCC1 [gefitinib]
Outline: as §1

pictilisib = compound: CS(=O)(=O)N1CCN(Cc2cc3nc(-c4cccc5[nH]ncc45)nc(N4CCOCC4)c3s2)CC1 [pictilisib]
Outline: as §1

Measured: log2 fold change

EZH2 isoform 2 (UniProt Q15910)
inactive: [1] -0.105 | filanesib -0.113 | zotarolimus -0.073 | idasanutlin 0.073 | alisertib -0.209 | [2] -0.129 | [3] -0.144 | lapatinib 0.112

ECPAS (UniProt Q5VYK3)
inactive: [1] 0.004 | filanesib -0.004 | zotarolimus 0.033 | idasanutlin -0.127 | alisertib -0.001 | [2] 0.055 | gefitinib -0.007 | [3] -0.087 | lapatinib -0.033 | pictilisib 0.005

DNAJC24 (UniProt Q6P3W2)
inactive: [1] -0.06 | filanesib 0.199 | zotarolimus 0.004 | alisertib 0.045 | [2] -0.111 | gefitinib 0.018 | [3] -0.112 | lapatinib 0.034

DNAH5 (UniProt Q8TE73)
Sequence of UniProt Q8TE73 (Q8TE73 whole entry, looked up): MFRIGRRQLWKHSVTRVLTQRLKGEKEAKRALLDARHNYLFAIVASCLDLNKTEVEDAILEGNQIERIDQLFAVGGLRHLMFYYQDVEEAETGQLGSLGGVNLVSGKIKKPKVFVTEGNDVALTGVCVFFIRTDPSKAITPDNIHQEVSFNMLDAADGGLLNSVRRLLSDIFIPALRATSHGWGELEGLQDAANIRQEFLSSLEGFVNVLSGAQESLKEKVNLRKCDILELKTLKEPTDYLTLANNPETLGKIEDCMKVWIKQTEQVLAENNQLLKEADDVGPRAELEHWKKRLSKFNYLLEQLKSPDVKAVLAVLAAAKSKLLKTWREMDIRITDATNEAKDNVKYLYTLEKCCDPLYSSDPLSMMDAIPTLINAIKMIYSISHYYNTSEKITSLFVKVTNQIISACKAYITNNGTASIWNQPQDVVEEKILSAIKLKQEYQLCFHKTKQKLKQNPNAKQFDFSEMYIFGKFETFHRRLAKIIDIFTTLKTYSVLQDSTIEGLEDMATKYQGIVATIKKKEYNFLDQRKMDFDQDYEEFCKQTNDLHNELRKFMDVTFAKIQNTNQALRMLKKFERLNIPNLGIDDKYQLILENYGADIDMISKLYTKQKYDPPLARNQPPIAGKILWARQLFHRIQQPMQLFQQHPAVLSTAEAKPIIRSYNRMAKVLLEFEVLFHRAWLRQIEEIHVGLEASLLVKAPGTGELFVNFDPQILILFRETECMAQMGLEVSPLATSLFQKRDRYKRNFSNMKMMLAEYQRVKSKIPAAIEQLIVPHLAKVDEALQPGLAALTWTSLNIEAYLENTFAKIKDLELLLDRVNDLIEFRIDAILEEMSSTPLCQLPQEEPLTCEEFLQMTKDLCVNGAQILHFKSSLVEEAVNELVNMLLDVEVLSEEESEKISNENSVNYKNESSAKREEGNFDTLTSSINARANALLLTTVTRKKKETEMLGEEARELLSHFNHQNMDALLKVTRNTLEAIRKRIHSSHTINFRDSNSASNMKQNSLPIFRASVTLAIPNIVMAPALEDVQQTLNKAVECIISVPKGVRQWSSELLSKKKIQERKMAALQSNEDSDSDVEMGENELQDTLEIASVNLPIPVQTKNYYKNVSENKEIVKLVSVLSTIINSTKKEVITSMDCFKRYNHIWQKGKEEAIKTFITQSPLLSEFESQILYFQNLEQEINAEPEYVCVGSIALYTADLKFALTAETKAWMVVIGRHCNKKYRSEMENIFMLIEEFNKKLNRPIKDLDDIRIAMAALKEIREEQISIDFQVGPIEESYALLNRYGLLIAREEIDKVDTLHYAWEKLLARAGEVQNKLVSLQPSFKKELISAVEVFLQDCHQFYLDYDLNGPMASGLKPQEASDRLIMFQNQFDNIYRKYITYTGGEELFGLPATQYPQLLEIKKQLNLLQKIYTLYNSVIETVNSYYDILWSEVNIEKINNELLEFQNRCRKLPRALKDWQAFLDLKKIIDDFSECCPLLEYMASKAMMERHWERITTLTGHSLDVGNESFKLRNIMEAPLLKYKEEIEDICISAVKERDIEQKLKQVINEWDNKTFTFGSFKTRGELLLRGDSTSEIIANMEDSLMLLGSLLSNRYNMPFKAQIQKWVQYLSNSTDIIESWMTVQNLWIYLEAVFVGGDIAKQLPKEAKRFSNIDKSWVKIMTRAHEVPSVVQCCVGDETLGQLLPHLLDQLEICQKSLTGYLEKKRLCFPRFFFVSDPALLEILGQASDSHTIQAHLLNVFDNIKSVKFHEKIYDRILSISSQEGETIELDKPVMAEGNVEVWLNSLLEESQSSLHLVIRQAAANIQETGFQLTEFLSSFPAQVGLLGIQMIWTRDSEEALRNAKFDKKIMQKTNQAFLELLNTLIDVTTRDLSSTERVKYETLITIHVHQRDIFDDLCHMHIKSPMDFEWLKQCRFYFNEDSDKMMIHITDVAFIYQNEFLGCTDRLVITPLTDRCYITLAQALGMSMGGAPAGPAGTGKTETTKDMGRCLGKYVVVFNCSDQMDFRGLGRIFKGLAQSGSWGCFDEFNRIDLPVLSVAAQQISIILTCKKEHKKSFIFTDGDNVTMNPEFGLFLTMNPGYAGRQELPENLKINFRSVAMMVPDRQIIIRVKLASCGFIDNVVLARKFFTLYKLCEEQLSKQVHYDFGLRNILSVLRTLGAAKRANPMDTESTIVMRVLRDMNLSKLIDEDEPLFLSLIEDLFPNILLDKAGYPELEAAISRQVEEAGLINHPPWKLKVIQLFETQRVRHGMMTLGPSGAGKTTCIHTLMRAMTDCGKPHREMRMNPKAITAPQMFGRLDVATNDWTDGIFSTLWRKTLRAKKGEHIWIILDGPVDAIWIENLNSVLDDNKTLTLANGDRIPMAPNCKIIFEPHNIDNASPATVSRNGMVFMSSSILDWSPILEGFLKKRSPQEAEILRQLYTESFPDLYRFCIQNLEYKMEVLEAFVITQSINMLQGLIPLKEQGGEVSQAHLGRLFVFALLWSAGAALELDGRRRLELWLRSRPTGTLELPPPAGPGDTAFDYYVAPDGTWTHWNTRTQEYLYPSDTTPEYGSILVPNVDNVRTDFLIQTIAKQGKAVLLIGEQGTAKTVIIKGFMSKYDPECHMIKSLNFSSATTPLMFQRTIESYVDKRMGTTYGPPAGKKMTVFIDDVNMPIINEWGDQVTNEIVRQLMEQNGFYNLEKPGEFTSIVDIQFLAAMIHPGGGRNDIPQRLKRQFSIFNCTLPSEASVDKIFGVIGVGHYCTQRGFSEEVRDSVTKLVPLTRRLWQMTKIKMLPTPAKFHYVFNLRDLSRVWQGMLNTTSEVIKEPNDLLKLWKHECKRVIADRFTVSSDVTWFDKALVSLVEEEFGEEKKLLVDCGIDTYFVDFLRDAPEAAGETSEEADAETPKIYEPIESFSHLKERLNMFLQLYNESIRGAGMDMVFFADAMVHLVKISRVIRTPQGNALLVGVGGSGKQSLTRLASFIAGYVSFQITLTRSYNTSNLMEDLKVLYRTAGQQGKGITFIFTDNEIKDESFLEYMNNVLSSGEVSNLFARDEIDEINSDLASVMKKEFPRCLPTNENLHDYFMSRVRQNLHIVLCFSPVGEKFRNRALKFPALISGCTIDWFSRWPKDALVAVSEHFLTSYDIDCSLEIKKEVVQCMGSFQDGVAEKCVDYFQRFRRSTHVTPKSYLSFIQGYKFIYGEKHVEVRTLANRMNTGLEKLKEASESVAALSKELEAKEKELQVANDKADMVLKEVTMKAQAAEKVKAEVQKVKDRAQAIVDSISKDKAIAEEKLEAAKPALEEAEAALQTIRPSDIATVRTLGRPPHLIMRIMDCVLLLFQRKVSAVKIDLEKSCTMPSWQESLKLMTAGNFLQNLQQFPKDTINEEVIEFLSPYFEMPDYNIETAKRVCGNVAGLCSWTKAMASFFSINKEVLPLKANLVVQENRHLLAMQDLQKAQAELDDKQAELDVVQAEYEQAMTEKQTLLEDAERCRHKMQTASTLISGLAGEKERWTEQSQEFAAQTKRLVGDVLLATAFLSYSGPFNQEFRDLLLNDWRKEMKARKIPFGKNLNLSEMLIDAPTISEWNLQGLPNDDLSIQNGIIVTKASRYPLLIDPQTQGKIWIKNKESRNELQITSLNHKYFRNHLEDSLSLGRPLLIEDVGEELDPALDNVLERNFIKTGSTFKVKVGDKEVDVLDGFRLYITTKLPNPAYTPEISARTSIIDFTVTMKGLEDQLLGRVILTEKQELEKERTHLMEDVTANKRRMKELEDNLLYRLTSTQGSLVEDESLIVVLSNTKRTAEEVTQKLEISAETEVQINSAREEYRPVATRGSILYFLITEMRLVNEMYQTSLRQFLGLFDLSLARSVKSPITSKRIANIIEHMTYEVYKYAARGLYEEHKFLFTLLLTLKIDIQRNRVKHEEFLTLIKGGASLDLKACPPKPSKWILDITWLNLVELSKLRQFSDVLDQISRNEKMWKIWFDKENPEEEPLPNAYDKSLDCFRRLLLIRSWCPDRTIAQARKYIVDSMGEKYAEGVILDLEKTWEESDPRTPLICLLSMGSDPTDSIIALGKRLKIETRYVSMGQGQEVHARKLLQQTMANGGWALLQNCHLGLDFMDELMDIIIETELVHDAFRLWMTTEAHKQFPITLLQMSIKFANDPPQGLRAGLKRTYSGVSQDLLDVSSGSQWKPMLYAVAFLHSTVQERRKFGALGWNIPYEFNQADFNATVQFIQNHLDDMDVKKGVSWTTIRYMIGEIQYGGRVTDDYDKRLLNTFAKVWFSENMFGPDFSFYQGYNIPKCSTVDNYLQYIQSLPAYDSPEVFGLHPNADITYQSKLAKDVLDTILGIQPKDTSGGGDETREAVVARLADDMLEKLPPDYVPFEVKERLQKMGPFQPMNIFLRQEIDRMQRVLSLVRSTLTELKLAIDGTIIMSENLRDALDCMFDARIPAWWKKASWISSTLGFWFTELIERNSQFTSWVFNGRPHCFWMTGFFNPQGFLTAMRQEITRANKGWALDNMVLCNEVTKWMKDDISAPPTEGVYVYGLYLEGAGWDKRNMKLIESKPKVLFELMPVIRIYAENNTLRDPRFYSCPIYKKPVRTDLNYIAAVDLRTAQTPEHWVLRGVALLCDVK
inactive: [1] -0.147 | filanesib -0.061 | zotarolimus 0.024 | alisertib 0.011 | [2] -0.042 | gefitinib 0.046 | [3] 0.058 | pictilisib -0.001
active: lapatinib -0.484

DCP2 (UniProt Q8IU60)
inactive: [1] -0.085 | filanesib 0.121 | zotarolimus -0.037 | idasanutlin 0.167 | [2] 0.075 | lapatinib -0.042

FAM241A (UniProt Q8N8J7)
Sequence of UniProt Q8N8J7 (Q8N8J7 whole entry, looked up): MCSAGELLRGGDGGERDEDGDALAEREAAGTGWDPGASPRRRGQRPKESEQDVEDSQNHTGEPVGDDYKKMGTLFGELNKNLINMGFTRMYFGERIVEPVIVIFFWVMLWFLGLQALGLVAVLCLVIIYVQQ
active: filanesib -0.828
inactive: [1] 0.226 | zotarolimus -0.045 | idasanutlin 0.018 | alisertib -0.038 | [2] 0.042 | gefitinib 0.044 | [3] -0.006 | lapatinib -0.038 | pictilisib 0

DNAJB1 (UniProt P25685)
inactive: [1] 0.07 | filanesib -0.013 | zotarolimus 0.007 | idasanutlin -0.032 | alisertib -0.063 | [2] 0.046 | gefitinib 0.06 | [3] 0.003 | lapatinib -0.032 | pictilisib 0.005

DYNC1I2 isoform 2 (UniProt Q13409)
inactive: [1] 0.093 | filanesib 0.203 | zotarolimus -0.085 | idasanutlin 0.201 | alisertib 0.066 | [2] 0.06 | [3] 0.051 | lapatinib -0.002

DBNL isoform 3 (UniProt Q9UJU6)
inactive: [1] 0.096 | filanesib 0.006 | zotarolimus -0.018 | idasanutlin 0.02 | alisertib 0.025 | [2] -0.002 | gefitinib 0.021 | [3] -0.016 | lapatinib 0.016 | pictilisib 0.027

DDB1 (UniProt Q16531)
inactive: [1] -0.024 | filanesib -0.015 | zotarolimus -0.017 | idasanutlin -0.029 | alisertib -0.06 | [2] 0.006 | gefitinib -0.012 | [3] 0.061 | lapatinib -0.022 | pictilisib 0.025

EXOSC10 (UniProt Q01780)
inactive: [1] 0.593 | filanesib 0.136 | zotarolimus 0.115 | idasanutlin 0.01 | alisertib -0.002 | [2] 0.387 | [3] 0.1 | lapatinib -0.221 | pictilisib 0.227

ELAC1 (UniProt Q9H777)
inactive: [1] 0.022 | filanesib 0.083 | zotarolimus -0.06 | idasanutlin 0.122 | [2] 0.06 | gefitinib 0.112 | lapatinib -0.009 | pictilisib 0.049

EGLN1 (UniProt Q9GZT9)
Sequence of UniProt Q9GZT9 (Q9GZT9 whole entry, looked up): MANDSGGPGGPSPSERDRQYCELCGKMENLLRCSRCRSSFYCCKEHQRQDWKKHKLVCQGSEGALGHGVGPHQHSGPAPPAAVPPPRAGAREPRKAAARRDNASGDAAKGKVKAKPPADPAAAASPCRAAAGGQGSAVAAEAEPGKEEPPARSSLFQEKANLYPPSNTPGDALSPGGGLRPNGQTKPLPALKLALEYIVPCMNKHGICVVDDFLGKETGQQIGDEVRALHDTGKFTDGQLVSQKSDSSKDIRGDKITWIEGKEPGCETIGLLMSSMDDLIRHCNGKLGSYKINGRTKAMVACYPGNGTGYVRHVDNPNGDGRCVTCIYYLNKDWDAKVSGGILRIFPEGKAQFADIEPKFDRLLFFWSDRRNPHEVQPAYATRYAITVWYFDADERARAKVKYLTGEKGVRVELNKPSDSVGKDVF
inactive: filanesib -0.07 | zotarolimus -0.022 | idasanutlin -0.004 | alisertib 0.018 | [2] 0.018 | gefitinib 0.022 | [3] -0.074 | lapatinib 0.01 | pictilisib 0.009
active: [1] -0.361

ELF1 (UniProt P32519)
inactive: [1] 0.001 | filanesib 0.028 | zotarolimus -0.019 | idasanutlin 0.089 | [2] -0.297 | gefitinib 0.01 | lapatinib -0.12

ELOVL1 (UniProt Q9BW60)
inactive: [1] -0.103 | filanesib -0.139 | zotarolimus -0.051 | idasanutlin -0.051 | alisertib 0.032 | [2] -0.084 | gefitinib -0.087 | [3] 0.032 | lapatinib -0.078 | pictilisib -0.046

EXTL2 (UniProt Q9UBQ6)
inactive: [1] 0.051 | filanesib -0.023 | zotarolimus -0.147 | idasanutlin -0.121 | alisertib -0.144 | [2] -0.094 | gefitinib 0.075 | [3] 0.123 | lapatinib 0.05 | pictilisib -0.111

EEF1G isoform 2 (UniProt P26641)
inactive: [1] -0.017 | filanesib 0.012 | zotarolimus 0.027 | idasanutlin -0.014 | alisertib -0.046 | [2] -0.016 | gefitinib 0.018 | [3] -0.083 | lapatinib 0.041 | pictilisib -0.06

DNM2 isoform 4 (UniProt P50570)
inactive: [1] 0.455 | filanesib 0.021 | zotarolimus 0.273 | alisertib 0.316 | gefitinib -0.013 | [3] -0.272 | pictilisib -0.123

FAM122A (UniProt Q96E09)
inactive: [1] -0.05 | filanesib -0.004 | zotarolimus -0.038 | idasanutlin 0.017 | alisertib -0.068 | [2] -0.053 | gefitinib 0.019 | [3] 0.005 | lapatinib 0.018 | pictilisib 0.092

CWF19L2 (UniProt Q2TBE0)
inactive: [1] 0.003 | filanesib 0.225 | zotarolimus -0.025 | idasanutlin 0.124 | [2] 0.062 | lapatinib -0.08 | pictilisib -0.309

FAM118B (UniProt Q9BPY3)
inactive: [1] 0.028 | filanesib -0.196 | zotarolimus 0.011 | idasanutlin -0.034 | alisertib -0.049 | [2] 0.017 | gefitinib 0.031 | [3] 0.129 | lapatinib 0.018 | pictilisib 0.099

CTSB (UniProt P07858)
inactive: [1] 0.044 | filanesib -0.16 | zotarolimus 0.044 | idasanutlin 0.032 | alisertib 0.007 | [2] -0.006 | gefitinib 0.024 | [3] 0.03 | lapatinib -0.016 | pictilisib 0.043

DDX4 (UniProt Q9NQI0)
inactive: [1] -0.474 | filanesib 0.186 | zotarolimus 0.004 | idasanutlin 0.42 | alisertib 0.172 | [2] 0.368 | gefitinib 0.048 | [3] -0.715 | lapatinib -0.399 | pictilisib 0.17

E2F4 (UniProt Q16254)
inactive: [1] -0.024 | filanesib -0.034 | zotarolimus 0.042 | idasanutlin 0.006 | alisertib -0.056 | [2] -0.098 | gefitinib 0.003 | [3] 0.059 | lapatinib 0.047 | pictilisib 0.044

DOCK8 (UniProt Q8NF50)
inactive: [1] 0.475 | filanesib 0.464 | zotarolimus 0.083 | idasanutlin 0.217 | alisertib -0.029 | gefitinib 0.006 | [3] -0.428 | pictilisib -0.337

EEF1AKNMT (UniProt Q8N6R0)
inactive: [1] -0.256 | filanesib -0.052 | zotarolimus 0.096 | idasanutlin 0.013 | alisertib -0.035 | [2] 0.037 | gefitinib 0.065 | [3] -0.037 | lapatinib -0.014 | pictilisib 0

DTWD1 (UniProt Q8N5C7)
inactive: [1] -0.227 | filanesib -0.081 | zotarolimus 0.031 | idasanutlin -0.115 | alisertib -0.057 | [2] 0.078 | gefitinib 0.069 | [3] 0.031 | lapatinib 0.044 | pictilisib 0.124

DCAF16 (UniProt Q9NXF7)
inactive: [1] 0.065 | filanesib 0.077 | zotarolimus 0.035 | idasanutlin 0.037 | alisertib -0.07 | [2] 0.021 | gefitinib 0.022 | [3] 0 | lapatinib -0.168 | pictilisib 0.132

EVC2 (UniProt Q86UK5)
inactive: [1] -0.073 | filanesib -0.142 | zotarolimus -0.039 | idasanutlin 0.053 | alisertib -0.066 | [2] -0.146 | gefitinib 0.09 | [3] 0.016 | lapatinib -0.224 | pictilisib -0.194

Reference: the supplement of paper PMC10849652
